High-throughput results deposited in PubChem BioAssay by National Center for Advancing Translational Sciences (NCATS).
Nrf2 activator: qHTS of Nrf2 Activators. 410,000 compounds, 0.31% hits. AID 624171, 2012. AREc32 ARE-luciferase reporter (MCF7-derived line), luminescence, 24 h. Potency, µM (doses to about 46.1 µM), hits mostly activators; further: nearly all actives have a fitted effect of over 65% in size
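AREc32 cells carrying an ARE-driven firefly luciferase reporter were seeded at 1000 cells/well in OPTI-MEM with 5% FBS, then exposed to compound for 24 hr at 37 deg C. Luminescence was read with Steady-Glo after 30 min at RT.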
A549 tox: Nrf2 qHTS screen for inhibitors: counterscreen for cytotoxicity | Potency, µM (highest dose often 46 µM), usual class: inhibitors | AID 504648, 2011 | A549 ARE-Fluc cells, CellTiter-Fluor viability, 18-24 h | 390,000 compounds, 0.16% hits
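A549 ARE-Fluc cells in 5% FBS OPTI-MEM, 5000 cells/well, rested 2 h then exposed to compounds in concentration-response for 18-24 h at 37 °C. Viability by CellTiter-Fluor fluorescence (Ex 405/Em 525) after 30 min; luciferase luminescence (BugLite, 15 min, RT) read afterwards.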
TrxR1 substrate: qHTS Assay for Substrates of Mammalian Selenoprotein Thioredoxin Reductase 1 (TrxR1): qHTS | Thioredoxin reductase 1, cytoplasmic (Rattus norvegicus), O89049 | purified TrxR1 substrate turnover, NADPH consumption readout | Potency, µM (highest dose often 114 µM) | 390,000 compounds, 0.01% hits | AID 588456, 2011; further: nearly all actives have a fitted effect of over 50% in size
Target sequence (O89049 whole entry, looked up): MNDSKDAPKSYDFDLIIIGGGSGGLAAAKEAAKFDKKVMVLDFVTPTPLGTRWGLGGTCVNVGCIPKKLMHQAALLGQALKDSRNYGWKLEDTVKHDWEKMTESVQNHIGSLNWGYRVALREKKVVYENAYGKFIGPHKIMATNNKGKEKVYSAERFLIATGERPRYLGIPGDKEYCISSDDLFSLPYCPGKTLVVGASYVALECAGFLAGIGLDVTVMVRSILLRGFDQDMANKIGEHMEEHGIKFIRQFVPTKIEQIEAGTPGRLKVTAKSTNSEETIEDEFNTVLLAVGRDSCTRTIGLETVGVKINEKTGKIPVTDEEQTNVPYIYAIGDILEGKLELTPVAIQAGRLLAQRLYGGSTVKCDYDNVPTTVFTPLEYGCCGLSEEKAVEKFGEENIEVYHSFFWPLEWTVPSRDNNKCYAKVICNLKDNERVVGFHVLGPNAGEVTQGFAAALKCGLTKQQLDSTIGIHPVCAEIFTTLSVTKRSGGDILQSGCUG
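Rat TrxR1, dispensed at 90 nM, was prereduced with 400 uM NADPH (final) for 5 min at ~22 deg C, then incubated with compound 15 min before 400 uM selenite. A first-read NADPH fluorescence drop versus no-compound background flagged substrates.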
Nrf2 block: Nrf2 qHTS screen for inhibitors; A549 ARE-Fluc reporter, luciferase luminescence, 18-24 h; Potency, µM (top dose mostly 46 µM), hits mostly inhibitors; 360,000 compounds, 2.1% hits; AID 504444, 2011; further: nearly all actives have a fitted effect of over 60% in size
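Nrf2 activity is the BugLite luminescence, read 15 min after reagent at room temperature, following CellTiter-Fluor cytotoxicity readout (30 min, 37C). Compound titrations were applied for 18-24 h to 5000 A549 ARE_Fluc cells/well in 5% FBS OPTI-MEM.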
TrxR1 inh: qHTS Assay for Inhibitors of Mammalian Selenoprotein Thioredoxin Reductase 1 (TrxR1): qHTS; Thioredoxin reductase 1, cytoplasmic (Rattus norvegicus), O89049; recombinant rTrxR1, NADPH fluorescence consumption, selenite substrate; Potency, µM (doses to about 114 µM), hits mostly inhibitors; 390,000 compounds, 1% hits; AID 588453, 2011; further: nearly all actives have a fitted effect of over 65% in size
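Rat TrxR1 (90 nM in the dispensed reagent) was pre-reduced with 400 uM NADPH for 5 min at room temperature, then incubated with compound for 15 min. After 400 uM selenite was added, NADPH fluorescence (Ex 340/Em 450 nm) was followed for 8 min.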
GALK inh: qHTS Assay for Inhibitors of Human Galactokinase (GALK) | Potency, µM (top dose mostly 57.5 µM), hits mostly inhibitors | Purified GALK, Kinase-Glo residual ATP luminescence | P51570 | AID 1868, 2009 | 270,000 compounds, 0.007% hits
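GALK at 5 nM final was combined with compound, 35 uM ATP and 100 uM galactose in HEPES pH8.0 with MgCl2 and DTT. The reaction ran one hour at room temperature before luminescent ATP detection.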
Numbers stand for hits; ! = not confirmed by another sample; [ ] = dose if it differs, or a comment. Shown are actives, neighbours in structure and some others; about 3% of the full set was active somewhere. The call rests on the fitted dose curve; in most records, active means well fitted curve in the direction sought with a large enough effect; inconclusive means small, poorly fitted or top-dose-only effect, or another doubt; inactive means no such curve, though single readings can be large; an effect the other way counts as inactive or inconclusive.

For COc1ccc(N2C(=O)CC(Sc3nnc(-c4ccccc4)o3)C2=O)cc1 (stereo not given) the results were Nrf2 activator inactive, A549 tox inactive, TrxR1 substrate inactive, Nrf2 block inactive, TrxR1 inh 39.8µM and GALK inh inactive.
`CN1CCN(CCCN2c3ccccc3Sc3ccc(Cl)cc32)CC1` gave Nrf2 activator inactive, A549 tox 18µM!, TrxR1 substrate inactive, Nrf2 block 8.2µM!, TrxR1 inh inconclusive and GALK inh inactive.
Screening O=C(Nc1nc2c(F)cccc2s1)c1ccco1 returned Nrf2 activator 7.08µM, A549 tox inactive, TrxR1 substrate inactive, Nrf2 block inconclusive and TrxR1 inh inactive.
`Cc1cc(C(=O)COC(=O)c2ccccc2O)c(C)n1Cc1cccs1` gave Nrf2 activator inactive, A549 tox inconclusive, TrxR1 substrate inactive, Nrf2 block 6.5µM, TrxR1 inh inactive and GALK inh inactive.
`CCN(CC)C(=O)c1oc2ccc(S(=O)(=O)N3CCCCCC3)cc2c1C` gave Nrf2 activator inactive, A549 tox inactive, TrxR1 substrate inactive, Nrf2 block inconclusive, TrxR1 inh inactive and GALK inh inactive.
Cc1ccc2c(CN3CCN(S(=O)(=O)c4ccc5c(c4)OCCO5)CC3)cc(=O)oc2c1C was read as Nrf2 activator inactive, A549 tox inactive, TrxR1 substrate inactive, Nrf2 block 16.4µM, TrxR1 inh inactive and GALK inh inactive.
Screening CCn1c(/C=C/c2c[nH]c3ccccc23)nc2ccccc2c1=O returned Nrf2 activator inactive, A549 tox inactive, TrxR1 substrate inactive, Nrf2 block inconclusive, TrxR1 inh inactive and GALK inh inactive.
For CC1(C)CC[C@]2(C(=O)n3ccnc3)CC[C@]3(C)[C@H](C(=O)C=C4[C@@]5(C)C=C(C#N)C(=O)C(C)(C)[C@@H]5CC[C@]43C)[C@@H]2C1 the results were Nrf2 activator 1.1µM, A549 tox 6.5µM, TrxR1 substrate inactive, Nrf2 block 5.8µM and TrxR1 inh inactive[11.4 µM].
Screening CN(Cc1cccc(F)c1)C(=O)c1ccc(S(=O)(=O)N2CCCCCC2)cc1 returned Nrf2 activator inactive, A549 tox inactive, TrxR1 substrate inactive, Nrf2 block 23.1µM and TrxR1 inh inactive.
`O=C(C1CCCN(c2ncnc3c2nc2n3CCCCC2)C1)N1CCN(c2ccccc2F)CC1` (stereo not given) gave Nrf2 activator inactive, A549 tox inactive, TrxR1 substrate inactive, Nrf2 block inactive, TrxR1 inh inactive and GALK inh inactive.
For Cc1ccc(N2C(=O)N(Cc3cc(=O)n4ccccc4n3)c3ccccc3S2(=O)=O)cc1Cl the results were Nrf2 activator inactive, A549 tox inactive, TrxR1 substrate inactive and TrxR1 inh inactive.
Screening CCCCOC(=O)/C=C\C(=O)NC(N)=O returned Nrf2 activator 15.8µM, A549 tox inactive, TrxR1 substrate inactive[0.0914 µM], Nrf2 block inactive and TrxR1 inh inconclusive.
COc1ccccc1-c1cn(-c2ccccc2)c(=S)[nH]1 was read as Nrf2 activator inactive, A549 tox inactive, TrxR1 substrate inactive, Nrf2 block inactive, TrxR1 inh inactive and GALK inh inactive.
O=C(NCC1CCCN1S(=O)(=O)c1cccs1)c1ccc(Cl)cc1 (stereo not given) was read as Nrf2 activator inactive, A549 tox inactive, TrxR1 substrate inactive, Nrf2 block 23.1µM and TrxR1 inh inactive.
Screening CCn1c(SCC(=O)N/N=C/C=C/c2ccco2)nnc1-c1ccccc1 returned Nrf2 activator inactive[9.22 µM], A549 tox inactive, TrxR1 substrate inactive, Nrf2 block inactive, TrxR1 inh 35µM and GALK inh inactive.
Screening O=C(Nc1ccccc1Sc1ccccc1)c1cnn2c1NC(=C1CC1)C=C2C(F)F returned TrxR1 substrate inactive and TrxR1 inh inactive.
`O=C1CN(C(=O)/C=C/c2ccccc2F)c2ccccc2N1` gave Nrf2 activator inactive, A549 tox inactive, TrxR1 substrate inactive, Nrf2 block inactive, TrxR1 inh inactive and GALK inh inactive.
Screening O=S(=O)(c1ccccc1)c1nc(-c2cccs2)oc1SCc1ccccc1F returned Nrf2 activator inactive, A549 tox inactive, TrxR1 substrate inactive, Nrf2 block inactive[9.27 µM] and TrxR1 inh inactive.
